Only some compounds are listed: those with a hit (about 15% of all), similar ones and a draw of the others.
Sm TGR block: inhibitors of Schistosoma mansoni thioredoxin glutathione reductase. Q962Y6. purified TGR, DTNB reduction, TNB absorbance 405 nm. Potency, µM (highest dose often 114 µM), actives largely listed as inhibitors. actives 3% (n = 360,000); further: nearly all actives have a fitted effect of over 60% in size
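First, TGR (20 nM dispensed) and NADPH were mixed with compound. Second, a 15 min room-temperature incubation followed. Third, further NADPH and then DTNB were added to start the reaction. Finally, TNB absorbance was monitored kinetically.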
HCV inh: HCV inhibition. Huh7.5.1 HCVcc-Cre infection, luciferase reporter, 44 h. Potency, µM (highest dose often 41.8 µM), most hits filed as inhibitors. actives 3.4% (n = 340,000). AID 651820
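A cell-based infection assay in which seeded cells (1,000 per well) receive test compound after 4 h, are inoculated with HCVcc-Cre at approximately 0.5 moi, and are incubated 44 h before luminescence detection.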
HCMV antiviral: human cytomegalovirus inhibition; activity change, negative = inhibition, % at 57.5 µM; actives 4.5% (n = 410,000); HFF cells, HCMV-luciferase reporter, 72 h; active compounds read low; in the data active means activity change below about -60%; inconclusive means no clear call, values can overlap the other calls; inactive means above about -39%
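Cell-based, HFFs, 1000 cells/well, 16 h 37C; cpds in DMSO + HCMV-luc, MOI 1 PFU/cell; 72 h 37C; OneGlo luminescence after 5 min RT; norm. to buffer vs Salinomycin 10uM.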
Pf growth 48h: P. falciparum growth inhibition at 48 hours (one generation) | P. falciparum luciferase growth in erythrocytes, 48 h | Potency, µM (highest dose often 28.7 µM), hits mostly inhibitors | actives 5.9% (n = 310,000)
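Read-out is firefly luciferase luminescence from an integrated reporter in P. falciparum, so falling signal marks reduced parasite growth. Infected erythrocytes were at 2% hematocrit and 0.1% parasitemia (final) in Albumax-supplemented RPMI 1640.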
Pf growth 96h: inhibits malaria parasite growth, 96 h | P. falciparum luciferase reporter growth, 96 h | Potency, µM (series often up to 28.7 µM), actives largely listed as inhibitors | actives 6.9% (n = 320,000) | AID 504834
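Two-generation exposure (96 h) targets delayed-death phenotype. Reporter parasites carrying integrated firefly luciferase, in red cells at 2% hematocrit and 0.05% parasitemia final, kept at 37 C, 5% CO2; luminescence loss indicates inhibition.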
SARS PLpro yeast: inhibitors of SARS-CoV papain-like protease in yeast; S. cerevisiae expressing SARS-CoV PLpro, growth rescue; actives 0.19% (n = 330,000); AID 485353; Potency, µM (highest dose often 32.9 µM), actives largely listed as activators; calls by dose curve; further: nearly all actives have a fitted effect of over 55% in size
A number is an active result; n = inactive; u = inconclusive; x = not tested or not shown; [ ] = another dose, or the depositor's remark. Unless noted, the call rests on the fitted dose curve; in most records, active means well fitted curve in the direction sought with a large enough effect; inconclusive means small, poorly fitted or top-dose-only effect, or another doubt; inactive means no such curve, though single readings can be large; an effect the other way counts as inactive or inconclusive.

SMILES	Sm TGR block	HCV inh	HCMV antiviral	Pf growth 48h	Pf growth 96h	SARS PLpro yeast
O=C([C@H]1O[C@@H](n2ccc(=O)[nH]c2=O)[C@H](O)[C@@H]1O)N1CCSC1	x	x	n	x	x	x
COCC1CCN(C(=O)C2CCC(=O)N(C3CCCCCC3)C2)CC1 (configuration not stated)	n	x	n	n	u	n
COCCNC(=O)C1=CC(c2ccc3c(c2)OCO3)=NS(=O)(=O)N1C	n	x	n	x	x	x
CC(C(=O)Nc1cc([N+](=O)[O-])ccc1Cl)N1CCN(c2ccc(O)cc2)CC1 (configuration not stated)	n	u	u	n	13µM	u
CCOC(=O)N1CCN(c2ccnc3cc(Cl)ccc23)CC1	n	n	-62.5	2.62µM	2.33µM	n
CC(=O)Nc1ccc(NC(=S)NC(=O)C2CCCC2)cc1	n	n	n	n	n	n
COc1cc(OC)c(NC(=O)C2CCN(S(=O)(=O)c3ccc4c(c3)CC(C)N4C(C)=O)CC2)cc1Cl (configuration not stated)	n	u	n	n	n	n
CCCn1c(CC)nc([N+](=O)[O-])c1S(=O)(=O)c1ccccc1	u	13µM	n	10µM	u	n
COc1ccc(-c2nc3ccccc3nc2-c2ccc(OC)c(OC)c2)cc1OC	n	n	n	u	n	n
COc1ccc2oc(=O)c(C(=O)N3CCN(C(=O)c4ccccc4)CC3)cc2c1	n	n	-95	n	u	n
COc1cccc(CNCc2cccnc2)c1OCc1ccccc1	n	u	u	u	n	n
CCOC(=O)c1c(NC(C)=O)sc2c(O)c(Br)cc(Br)c12	40µM	n	u	n	n	n
CCC(=O)N1CCc2cc(S(=O)(=O)NC(CC(C)C)C(=O)Nc3cccc(C)c3C)ccc21 (configuration not stated)	n	x	n	x	x	x
NC1=NC(c2ccc(Cl)cc2)N(c2ccc(S(N)(=O)=O)cc2)C(N)=N1 (configuration not stated)	n	n	n	u	9.28µM	n
CC(C)CC1C(=O)N(Cc2cn(CCC3OCCO3)nn2)CCS(=O)(=O)N1Cc1ccc(-c2cccc(N(C)C)c2)cc1 (configuration not stated)	x	x	n	x	x	x
CC(C)NC(=O)C1(C)CN(S(C)(=O)=O)CC(=O)N1Cc1ccc2c(c1)OCO2 (configuration not stated)	x	x	n	x	x	x
O=c1c(/C=N/N2CCOCC2)c(C(F)(F)F)[nH]n1-c1ccccc1	n	n	n	u	n	n
CC(=O)N/N=C/c1ccc([N+](=O)[O-])o1	x	x	x	u	12µM	x
c1ccc2c(c1)N1CCN=C1N2CCN1CCCCC1	n	u	n	u	n	n
C=C(C)[C@@H]1CC=C(CN2CCC(CCOC)(C(=O)OCC)CC2)CC1	n	u	n	n	u	n
O=C(Nc1cc2ccc(O)cc2oc1=O)c1ccc(F)cc1	n	x	n	x	x	x
Cc1cc(C)cc(NC(=O)N2CCC3(CC2)Oc2ccccc2C(=O)N3Cc2ccccc2F)c1	n	x	n	x	x	x
COc1ccccc1Nc1nn2c(=O)c3ccc(C(=O)N4CCCC(C)C4)cc3nc2s1 (configuration not stated)	n	u	n	8.3µM	n	n
C=CCn1c(COc2ccccc2OC)nc2ccccc21	n	n	n	u	u	n
CC(=O)C1=C(C)N(Cc2ccccc2)C(=O)N[C@H]1CCc1ccccc1	n	u	-93	u	u	n
SMILES	Sm TGR block	HCV inh	HCMV antiviral	Pf growth 48h	Pf growth 96h	SARS PLpro yeast
COC(=O)[C@@H]1CCCN1Cc1c(C(=O)N2CCCCC2)nc2c(C)cccn12	u	n	n	n	8.3µM	n
COc1ccc(C(=O)N2CCN(c3nc(C4CC4)nc4sc(C)c(C)c34)CC2)cc1	n	u	n	12µM	n	n
CN1C(=O)C2C(c3ccc(N(C)C)cc3)=NN(Cc3ccccc3)C2C1=O (configuration not stated)	n	n	n	n	n	n
O=C(NCc1ccc(F)cc1F)[C@@H]1CCCN1C(=O)[C@@H]1CCCN1C(=O)c1ccc(Cl)cc1	x	x	n	x	x	x
COc1ccc(CN2C(=O)c3cccnc3C2Nc2cc(Cl)ccc2OC)cc1 (configuration not stated)	n	n	n	5.2µM	u	n
COC(=O)C1=C(C)N(Cc2ccccc2)C(=S)N[C@H]1CCc1ccccc1	n	x	x	u	n	n
CCOC(=O)Cc1n[nH]c(=O)c2ccccc12	n	n	n	n	u	n
O=C(NCc1ccccc1)c1cnsn1	n	n	n	n	1.3µM	n
Nc1c(-c2ccccc2)nc(Cl)nc1-c1ccccc1	n	u	u	n	n	n
CCOC(=O)c1c(S(=O)(=O)N2CCC(C(=O)Nc3cccc(C)n3)CC2)c(C)n(C)c1C	n	x	n	x	x	x
O=C(CSc1cn(CCNC(=O)c2ccccc2F)c2ccccc12)Nc1ccc2c(c1)OCCO2	n	x	n	x	x	x
CCNc1nc(Oc2ccc(C(=O)OC)cc2)nc(N(C)C)n1	n	n	n	u	u	n
COc1ccc(Nc2cc(C(=O)NCCCN3CCN(c4ccc(OC)cc4)CC3)c3ccccc3n2)cc1	n	x	-74.7	x	x	x
CN(Cc1nccn1C)C(=O)c1cc(COc2ccc3ncccc3c2)on1	n	u	n	n	n	n
C=CCN1C(=O)N/C(=C/c2ccc(N3CCOCC3)o2)C1=O	7.08µM	n[0.335 µM]	-62.5	u	u	n
O=C1CCC(=O)N1CCC(c1ccc(F)cc1)c1ccco1 (configuration not stated)	45µM	n	n	u	u	n
NS(=O)(=O)c1ccc(NC(=S)NC(=O)c2ccco2)cc1	56µM	n	n	u	n	n
CCn1c(SCC(=O)c2ccc3c(c2)OCCO3)nnc1-c1ccco1	22µM	n	n	n	n	n
CCCc1n(CC)c2ccccc2[n+]1CC(O)COC1CCCCC1 (configuration not stated)	n	n	n	u	n	n
O=C(NCCCCC(NC(=O)c1ccccc1)C(=O)O)OCc1ccccc1 (configuration not stated)	x	x	n	x	x	x
O=C(C[n+]1ccc(/C=C/c2ccccc2)cc1)c1ccc2c(c1)OCCO2	n	u	-83	u	u	n
CCN1C(=O)[C@H]2[C@@H](c3ccc(-c4ccc(OC)cc4)cc3)N3CCCC[C@@]3(C(=O)OC)[C@H]2C1=O	n	u	u	15µM	u	n
Cc1cc(C)c(OCCNCc2ccccc2)c(C)c1	n	n	n	n	n	n
N#C/C(=C\c1ccccc1)c1ccccn1	n	n	n	n	n	n
COc1ccc(C(=O)Oc2c(CN3CCOCC3)cc(Cl)c3cccnc23)cc1	n	13µM	-75	15µM	x	n
SMILES	Sm TGR block	HCV inh	HCMV antiviral	Pf growth 48h	Pf growth 96h	SARS PLpro yeast
CN(Cc1ccc(OC(F)F)cc1)C(=O)C1CCN(S(=O)(=O)c2ccc3c(c2)OCCO3)CC1	n	6.3µM	n	u	u	n
CCN1C(N(C)C)=NC[C@@H]1Cc1ccccc1	n	n	n	n	n	n
Cc1cc(OCCn2cc(C(=O)c3ccco3)c3ccccc32)ccc1Cl	n	x	n	x	x	x
CCOC(=O)c1ccc(N2C(=O)c3n[nH]c(C)c3C2c2cccc(Br)c2)cc1 (configuration not stated)	n	x	n	x	x	x
COc1cc(/C=C2/NC(=O)N(c3cccc(Cl)c3)C2=O)ccc1O	n	u	u	7.4µM	u	n
CCOc1ccc(NC(=O)c2cccc(-n3cccc3)c2)cc1S(=O)(=O)N1CCOCC1	n	n	n	u	n	n

High-throughput results from PubChem.
